Measured values published in the supplement of paper PMC9262897, “Low-cost anti-mycobacterial drug discovery using engineered E. coli” (Nature Communications, 2022).
Counter-ions that a name gives are not always drawn. ± gives the standard deviation of the averaged measurements.

How the values were obtained:
Assay in all cases: growth (OD600 after 10 h); higher = more growth (less inhibition)
[1] = system: E. coli TESEC Alr+ wild-type control; details: compound 0.1 mM; raw OD600 reference: median of DMSO wells 0.241, cell-free background 0.041
Experimental: (§1)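 TESEC Mtb Alr E. coli, or the Alr+ wild-type control, in 384-well plates with Prestwick library compounds at 0.1 mM and 1% DMSO, across arabinose induction levels of 1E3 to 1E7 nM. Growth is read as OD600 after 10 h at 37 °C in triplicate biological replicates.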

E. coli TESEC Mtb Alr [2] = details: compound 0.1 mM
Experimental: as §1

E. coli TESEC Mtb Asd = details: compound 0.1 mM
Experimental: (§2)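 TESEC E. coli strains in which the native enzyme is deleted and replaced by arabinose-inducible Mtb Asd, DapB, CysH or TrpD, each grown in its selective medium. Strains were screened against the Prestwick library at 0.1 mM and 1% DMSO in 384-well format at low and high arabinose induction. Growth is read as OD600 after 10 h in triplicate.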

E. coli TESEC Mtb DapB = details: compound 0.1 mM
Experimental: as §2

[3] = system: E. coli TESEC Alr+ wild-type control; details: compound 0.1 mM; raw OD600 reference: median of DMSO wells 0.49, cell-free background 0.052
Experimental: (§3)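 TESEC Mtb Alr E. coli (ΔaraC ΔtolC ΔentC Δalr ΔdadX, arabinose-inducible Mtb Alr) or the Alr+ wild-type control strain, grown in defined M9-fructose medium without D-alanine in 96-well plates with Prestwick library compounds at 0.1 mM and 1% DMSO. Low Alr induction is 0.1 µM arabinose and high induction is 10 mM arabinose.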

E. coli TESEC Mtb Alr [4] = details: compound 0.1 mM; remark: listed apart in the source
Experimental: as §3

[5] = arabinose 1000 nM, raw OD600 reference: median of DMSO wells 0.294, cell-free background 0.041
[6] = arabinose 10000 nM, raw OD600 reference: median of DMSO wells 0.264, cell-free background 0.041
[7] = arabinose 100000 nM, raw OD600 reference: median of DMSO wells 0.201, cell-free background 0.041
[8] = arabinose 1000000 nM, raw OD600 reference: median of DMSO wells 0.193, cell-free background 0.041
[9] = arabinose 10000000 nM, raw OD600 reference: median of DMSO wells 0.146, cell-free background 0.041
[10] = arabinose induction (level): High, raw OD600 reference: median of DMSO wells 0.331, cell-free background 0.041
[11] = arabinose induction (level): Low, raw OD600 reference: median of DMSO wells 0.417, cell-free background 0.041
[12] = arabinose induction (level): High, raw OD600 reference: median of DMSO wells […], cell-free background 0.041
[13] = arabinose induction (level): Low, raw OD600 reference: median of DMSO wells 0.227, cell-free background 0.041
[14] = arabinose 100 nM, raw OD600 reference: median of DMSO wells 0.413, cell-free background 0.052
[15] = arabinose 10000000 nM, raw OD600 reference: median of DMSO wells […], cell-free background 0.052

SMILES | growth [1] | growth (E. coli TESEC Mtb Alr [2]; [5]) | growth (E. coli TESEC Mtb Alr [2]; [6]) | growth (E. coli TESEC Mtb Alr [2]; [7]) | growth (E. coli TESEC Mtb Alr [2]; [8]) | growth (E. coli TESEC Mtb Alr [2]; [9]) | growth (E. coli TESEC Mtb Asd; [10]) | growth (E. coli TESEC Mtb Asd; [11]) | growth (E. coli TESEC Mtb DapB; [12]) | growth (E. coli TESEC Mtb DapB; [13]) | growth [3] | growth (E. coli TESEC Mtb Alr [4]; [14]) | growth (E. coli TESEC Mtb Alr [4]; [15])
CC=CC(=O)N(CC)c1ccccc1C [Crotamiton] | 0.242 ± 0.01 | 0.329 ± 0.028 | 0.269 ± 0.014 | 0.236 ± 0.014 | 0.181 ± 0.0031 | 0.158 ± 0.017 | 0.473 ± 0.015 | 0.467 ± 0.02 | 0.236 ± 0.053 | 0.235 ± 0.03 | 0.489 ± 0.022 | 0.4 ± 0.02 | 0.32 ± 0.0055
CCOC(=O)N1CCC(=C2c3ccc(Cl)cc3CCc3cccnc32)CC1 [Loratadine] | 0.146 ± 0.0043 | 0.17 ± 0.0039 | 0.205 ± 0.0047 | 0.173 ± 0.0098 | 0.0897 ± 0.0023 | 0.103 ± 0.0051 | 0.175 ± 0.01 | 0.246 ± 0.023 | 0.195 ± 0.0081 | 0.179 ± 0.0076 | 0.402 ± 0.0043 | 0.391 ± 0.0066 | 0.0517 ± 0.00062
Cc1cc(NC(=O)C2=C(O)c3ccccc3S(=O)(=O)N2C)no1 [Isoxicam] | 0.25 ± 0.0032 | 0.255 ± 0.038 | 0.26 ± 0.0052 | 0.184 ± 0.033 | 0.184 ± 0.0038 | 0.135 ± 0.0033 | 0.252 ± 0.022 | 0.395 ± 0.081 | 0.199 ± 0.0028 | 0.216 ± 0.034 | 0.47 ± 0.018 | 0.412 ± 0.015 | 0.299 ± 0.037
CC(=O)OCC(=O)[C@@]1(O)CC[C@H]2[C@@H]3CCC4=CC(=O)CC[C@]4(C)[C@H]3[C@@H](O)C[C@@]21C [Cortisol acetate] | 0.234 ± 0.0044 | 0.297 ± 0.016 | 0.237 ± 0.0043 | 0.184 ± 0.018 | 0.151 ± 0.0056 | 0.141 ± 0.0061 | 0.366 ± 0.052 | 0.506 ± 0.028 | 0.213 ± 0.0036 | 0.206 ± 0.011 | 0.517 ± 0.032 | 0.399 ± 0.014 | 0.289 ± 0.011
CCCNC(=O)NS(=O)(=O)c1ccc(Cl)cc1 [Chlorpropamide] | 0.255 ± 0.0063 | 0.301 ± 0.007 | 0.25 ± 0.0077 | 0.23 ± 0.048 | 0.184 ± 0.008 | 0.141 ± 0.0057 | 0.392 ± 0.035 | 0.409 ± 0.057 | 0.234 ± 0.032 | 0.231 ± 0.0079 | 0.525 ± 0.065 | 0.396 ± 0.02 | 0.3521 ± 0.0031
CNS(=O)(=O)Cc1ccc2[nH]cc(CCN(C)C)c2c1 [Sumatriptan succinate] | 0.226 ± 0.0042 | 0.298 ± 0.019 | 0.258 ± 0.0057 | 0.2 ± 0.024 | 0.193 ± 0.0067 | 0.137 ± 0.0028 | 0.372 ± 0.026 | 0.503 ± 0.03 | 0.206 ± 0.018 | 0.221 ± 0.028 | 0.441 ± 0.017 | 0.417 ± 0.0056 | 0.353 ± 0.0071
CCc1cc(C(N)=S)ccn1 [Ethionamide] | 0.243 ± 0.0035 | 0.294 ± 0.0077 | 0.262 ± 0.005 | 0.236 ± 0.036 | 0.184 ± 0.0033 | 0.144 ± 0.0028 | 0.299 ± 0.05 | 0.324 ± 0.1 | 0.206 ± 0.011 | 0.217 ± 0.027 | 0.583 ± 0.11 | 0.406 ± 0.0087 | 0.334 ± 0.02
C[C@]12CC[C@@H]3c4ccc(O)cc4CC[C@H]3[C@@H]1CCC2=O [Estrone] | 0.185 ± 0.0043 | 0.249 ± 0.0084 | 0.23 ± 0.0023 | 0.187 ± 0.0045 | 0.153 ± 0.0041 | 0.129 ± 0.0036 | 0.281 ± 0.031 | 0.36 ± 0.074 | 0.208 ± 0.026 | 0.201 ± 0.022 | 0.511 ± 0.013 | 0.402 ± 0.011 | 0.291 ± 0.0057
COc1ccc2cc(CCC(C)=O)ccc2c1 [Nabumetone] | 0.168 ± 0.0082 | 0.208 ± 0.028 | 0.2236 ± 0.0013 | 0.152 ± 0.012 | 0.109 ± 0.0058 | 0.14 ± 0.0083 | 0.304 ± 0.073 | 0.247 ± 0.04 | 0.175 ± 0.0022 | 0.187 ± 0.0098 | 0.485 ± 0.0083 | 0.399 ± 0.01 | 0.297 ± 0.017
CCN(CC)CCOCCOC(=O)C1(c2ccccc2)CCCC1 [Carbetapentane citrate] | 0.203 ± 0.0053 | 0.275 ± 0.015 | 0.249 ± 0.0094 | 0.191 ± 0.03 | 0.133 ± 0.004 | 0.161 ± 0.0033 | 0.153 ± 0.017 | 0.294 ± 0.064 | 0.185 ± 0.021 | 0.199 ± 0.011 | 0.539 ± 0.035 | 0.41 ± 0.0084 | 0.288 ± 0.012
NC(=O)NC1NC(=O)NC1=O (configuration not stated) [Allantoin] | 0.253 ± 0.015 | 0.281 ± 0.017 | 0.258 ± 0.0083 | 0.244 ± 0.0082 | 0.173 ± 0.0071 | 0.142 ± 0.0025 | 0.375 ± 0.027 | 0.424 ± 0.028 | 0.192 ± 0.0069 | 0.276 ± 0.1 | 0.438 ± 0.049 | 0.41 ± 0.011 | 0.28 ± 0.14
Cc1ccc(C(=O)c2ccc(CC(=O)O)n2C)cc1 [Tolmetin sodium salt dihydrate] | 0.234 ± 0.0061 | 0.281 ± 0.014 | 0.253 ± 0.0051 | 0.169 ± 0.011 | 0.184 ± 0.0077 | 0.1348 ± 0.00087 | 0.432 ± 0.032 | 0.3668 ± 0.0019 | 0.197 ± 0.024 | 0.223 ± 0.028 | 0.518 ± 0.05 | 0.387 ± 0.018 | 0.337 ± 0.0088
Cc1c(N(C)CS(=O)(=O)O)c(=O)n(-c2ccccc2)n1C [Dipyrone] | 0.245 ± 0.0074 | 0.323 ± 0.022 | 0.251 ± 0.0032 | 0.217 ± 0.023 | 0.169 ± 0.0052 | 0.157 ± 0.0028 | 0.488 ± 0.025 | 0.452 ± 0.0059 | 0.204 ± 0.003 | 0.23 ± 0.012 | 0.473 ± 0.039 | 0.4104 ± 0.0007 | 0.335 ± 0.011
CC1CCc2c(N3CCC(O)CC3)c(F)cc3c(=O)c(C(=O)O)cn1c23 (configuration not stated) [Nadifloxacin] | 0.04253 ± 5.8e-05 | 0.04043 ± 0.00023 | 0.0418 ± 0.0029 | 0.0437 ± 0.005 | 0.03983 ± 0.00031 | 0.04117 ± 0.00023 | 0.0522 ± 0.007 | 0.0485 ± 0.0008 | 0.0495 ± 0.00066 | 0.0498 ± 0.0021 | 0.0538 ± 0.0013 | 0.0535 ± 0.00072 | 0.05197 ± 5.8e-05
